What all share (test): NCI-60 one-dose screen, 48 h (100 = growth as untreated, 0 = no growth, -100 = all killed)
The test system of experiment [1] is A549/ATCC NSCLC. Particulars: 10 µM unless noted.
Experiment [2] deals with 786-0 renal. To be noted: 10 µM unless noted.
For experiment [3], the system named is DU-145 prostate. To be noted: 10 µM unless noted.
Experiment [4] relates to SF-268 CNS. To be noted: 10 µM unless noted.
Experiment [5] has as its system SF-539 CNS. To be noted: 10 µM unless noted.
The test system of experiment [6] is HCT-15 colon. To be noted: 10 µM.
Experiment [7] deals with SNB-75 CNS. To be noted: 10 µM unless noted.
Experiment [8] deals with SNB-19 CNS. To be noted: 10 µM unless noted.
The test system of experiment [9] is UACC-62 melanoma. To be noted: 10 µM unless noted.
Experiment [10] relates to SN12C renal. To be noted: 10 µM unless noted.
In experiment [11] the test system is ACHN renal. To be noted: 10 µM unless noted.
Experiment [12] concerns OVCAR-8 ovarian. To be noted: 10 µM unless noted.
In experiment [13] the test system is OVCAR-5 ovarian. To be noted: 10 µM unless noted.
Experiment [14] deals with OVCAR-3 ovarian. Particulars: 10 µM unless noted.
Experiment [15] deals with NCI/ADR-RES ovarian. To be noted: 10 µM unless noted.
The test system of experiment [16] is T-47D breast. To be noted: 10 µM unless noted.
For experiment [17], the system named is MDA-MB-435 melanoma. To be noted: 10 µM unless noted.
For experiment [18], the system named is MCF7 breast. To be noted: 10 µM unless noted.
In experiment [19] the test system is TK-10 renal. Particulars: 10 µM unless noted.
Experiment [20] concerns HL-60(TB) leukemia. To be noted: 10 µM unless noted.

“And” between values parts separate entries of the source, which are not always exact repeats. Equal entries are not always repeated. Compounds without any hit were thinned out: in the full panel of roughly 83,000, 20% have a hit.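 Plates (96-well) were seeded with cells, treated with compound at one concentration, and incubated for 48 hours before percent growth was determined.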 The source made the active and inactive calls. The calls were made as follows: active = growth percent below 10; inactive = the rest.

Take `O=C(O)CNC(=O)c1ccccc1`: the growth was 101% (inactive) in experiment [1]; 100% (inactive) in experiment [2]; 119% (inactive) in [3]; 107% (inactive) in experiment [4]; 89% (inactive) in [5]; 98% (inactive) in experiment [6]. For the same compound, the growth in experiment [7] was 93.7% (inactive); in experiment [8], 98.6% (inactive); in experiment [9], 103% (inactive); in experiment [10] it was 107% (inactive); in experiment [11], 102% (inactive); in experiment [12] it was 113% (inactive). Also, the growth in [13] is 98.6% (inactive); in experiment [14] it was 105% (inactive); in experiment [15] it was 101% (inactive); in experiment [16] it was 104% (inactive); in [17] it was 100% (inactive); in experiment [18] it was 104% (inactive).

With `NC(=O)OCC(CO)(c1ccccc1)c1ccccc1`, the growth in experiment [1] was 103% (inactive); in experiment [2], 96.7% (inactive); in experiment [3], 104% (inactive); in experiment [4], 101% (inactive); in [5], 96.8% (inactive); in [6], 98.8% (inactive). In addition, the growth in experiment [7] is 89.2% (inactive); in experiment [8], 108% (inactive); in experiment [9], 115% (inactive); in [10], 98.4% (inactive); in experiment [19], 97.7% (inactive); in [11], 98.1% (inactive). Also, the growth in experiment [20] is 114% (inactive); in [12], 100% (inactive); in experiment [13] it was 95.3% (inactive); in [14] it was 100% (inactive); in [15], 108% (inactive); in experiment [16], 97.3% (inactive). The growth in experiment [17] is 101% (inactive); in [18] it was 99.3% (inactive).

For `O=C(O)CCC1N=C(c2cccc(O)c2)c2ccccc2NC1=O` (configuration not stated), the growth in experiment [9] was 88.5% [30 µM] (inactive); in experiment [19] it was 96.4% [30 µM] (inactive); in [18], 83.2% [30 µM] (inactive).

With `NC(=O)CN1C(=O)C(Cc2ccc(O)cc2)N=C(c2cccc(O)c2)c2ccccc21` (configuration not stated), the growth in [9] is 80.7% [30 µM] (inactive); in [19] it was 106% [30 µM] (inactive); in [18], 75.5% [30 µM] (inactive).

Consider `CC1CCc2c(C(=O)Nc3ncc(Cc4cccc([N+](=O)[O-])c4)s3)csc2C1` (configuration not stated), for which the growth in [20] is -26.3% (active).

For the compound `N#CCN1C(=O)C(Cc2ccccc2)N=C(c2cccc(O)c2)c2ccc(Cl)cc21` (configuration not stated), the growth in experiment [9] was 103% [30 µM] (inactive); in [19], 102% [30 µM] (inactive); in experiment [18], 100% [30 µM] (inactive).

Take `CCOC(=O)c1c(C)c2c(n1Cc1ccccc1)CSc1cc(C#N)c(=O)[nH]c1-2`: the growth in experiment [20] is 76.8% [100 µM] (inactive).

As to `Cc1ccc2[nH]cc(-c3nc(-c4cn(C)c5ncccc45)cs3)c2c1`, in [20], the growth is 63.7% (inactive).

As to `Cc1c(Cl)cc(-n2c(=O)c3ccccc3c3ccccc3c2=O)cc1Cl`, in experiment [20], the growth is 90.8% (inactive).

For the compound `C/C(=N/OC(=O)N(C)C)c1ccc(Cl)cc1Cl`, the growth in [1] was 97.3% (inactive); in experiment [2] it was 100% (inactive); in experiment [3], 109% (inactive); in [4] it was 103% (inactive); in experiment [5], 95.9% (inactive); in experiment [6], 105% (inactive). Further, the growth in experiment [7] is 79.2% (inactive); in experiment [8], 103% (inactive); in experiment [9], 98.7% (inactive); in experiment [10] it was 96.8% (inactive); in experiment [19], 88.5% (inactive); in experiment [11], 98.7% (inactive). Further, the growth in experiment [20] is 93.7% (inactive); in experiment [12], 106% (inactive); in experiment [13], 106% (inactive); in [14], 99.5% (inactive); in experiment [15], 96.7% (inactive); in [16], 96.7% (inactive). In addition, the results for the growth in experiment [17] and in experiment [18] were 96% (inactive) and 95% (inactive), respectively.

Regarding `CN(N)/N=N/c1nc[nH]c1C(N)=O`, the growth in experiment [9] was -13.9% [100 µM] (active) and 0.502% [100 µM] (active); in [19], 5.8% [100 µM] (active) and 2.21% [100 µM] (active); in experiment [18] it was 19% [100 µM] (inactive) and 4.05% [100 µM] (active).

Consider `CCCCCN1C(=O)C(CO)N=C(c2cccc(O)c2)c2ccccc21` (configuration not stated), for which the growth in [9] was 81.1% [30 µM] (inactive); in [19], 91% [30 µM] (inactive); in [18], 91.1% [30 µM] (inactive).

For the compound `CCOC(=O)C1C(c2ccccc2)C2(C#N)C(=N)OC1(C)C2(C#N)C#N` (configuration not stated), the growth was -70.2% [100 µM] (active) and -92.1% [100 µM] (active) in [9]; -32.2% [100 µM] (active) and -95.8% [100 µM] (active) in experiment [19]; -22.3% [100 µM] (active) and -82.1% [100 µM] (active) in experiment [18].

Turning to `CCCCC[n+]1ccc(SCC(=O)N(C)c2ccc(Oc3ccccc3)cc2)c2ccccc21`, in experiment [20], the growth is 3.74% (active).

With `NC1CCC(Nc2nc(NCc3ccc(-c4ccco4)nc3)c3ncn(C4CCCC4)c3n2)CC1` (configuration not stated), in [20], the growth was -33.3% (active).

Consider `COC1=CC(c2ccc[nH]2)=N/C1=C\c1[nH]c(C)c(CC(=O)NCc2ccccc2)c1C`, for which the growth in [20] is -0.337% (active).

On to `COc1ccc(OC)c(NC(=O)c2cc3oc4ccccc4c3cc2O)c1`, for which, in experiment [20], the growth was 121% (inactive).

Consider `N#CCN1C(=O)C(CCC(N)=O)N=C(c2ccc(O)cc2)c2cc(Cl)ccc21` (configuration not stated), for which the growth in experiment [9] was 91.5% [30 µM] (inactive); in [19] it was 98.2% [30 µM] (inactive); in experiment [18], 93.4% [30 µM] (inactive).

The record behind these values is PubChem BioAssay (NCI).
